In PubChem BioAssay (NCI):
This is part of a sample that, as a whole, favours compounds with a hit. Of some 83,000 tested, about 20% had one in any assay.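 Values shown are percent growth following 48 h exposure of cells in 96-well plates to a single concentration of compound; below 10 was considered active.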 Active and inactive are the calls of the source.

Assays:
Assay in all cases: NCI-60 one-dose screen, 48 h (100 = growth as untreated, 0 = no growth, -100 = all killed)
Conditions in all cases: 10 µM unless noted
[1] = tested on: SK-MEL-2 melanoma
[2] = tested on: EKVX NSCLC
[3] = tested on: SN12C renal
[4] = tested on: UO-31 renal
[5] = tested on: TK-10 renal
[6] = tested on: ACHN renal
[7] = tested on: CAKI-1 renal
[8] = tested on: A498 renal
[9] = tested on: CCRF-CEM leukemia
[10] = tested on: MOLT-4 leukemia

Measured: growth

CC(=O)Oc1cccc(OC(C)=O)c1OC(C)=O
inactive: [1] 103% | [2] 95.4% | [3] 99.4% | [4] 76.6% | [5] 107% | [6] 102% | [7] 84% | [8] 87.3% | [9] 100% | [10] 82.4%

O=S(=O)(NCCNc1cc(-c2cn(-c3ccccc3)nc2-c2ccccc2)ccn1)c1cccc2ccccc12
inactive: [1] 89.5% | [2] 36.5% | [3] 58.9% | [4] 22.3% | [5] 66.8% | [6] 51.7% | [7] 49.8% | [8] 72.5% | [9] 83.5% | [10] 28.4%

Cc1ccc(-c2csc3nc(C)c(CCCl)c(=O)n23)cc1
inactive: [1] 94.5% | [2] 76.8% | [3] 101% | [4] 70.4% | [5] 113% | [6] 99% | [7] 88% | [8] 104% | [9] 104% | [10] 85.6%

O=C(O)C(=Cc1c2ccccc2cc2ccccc12)C(=O)O
inactive: [1] 104% | [2] 104% | [3] 101% | [4] 82% | [5] 93.3% | [6] 97.6% | [7] 99.9% | [8] 83.3% | [9] 101% | [10] 92.4%

O=C(/C=C/CN1CCOCC1)Nc1cc2c(Nc3ccc(F)c(Cl)c3F)ncnc2cc1OCCOC(F)F
active: [8] -5.14%
inactive: [1] 85.6% | [2] 24.8% | [3] 34.4% | [4] 22.9% | [5] 33.9% | [6] 14.2% | [7] 15.9% | [9] 94% | [10] 69.5%

CCOC(=O)/C=C\C(=O)NC(N)=O
inactive: [1] 101% | [2] 98.8% | [3] 103% | [4] 90.8% | [5] 97.8% | [6] 112% | [7] 96% | [8] 107% | [9] 93.9% | [10] 86.5%

C=C1C(=O)O[C@H]2[C@H]1CC/C(COC(=O)NCc1cc(OC)c(OC)c(OC)c1)=C\CC[C@@]1(C)O[C@@H]21
inactive: [1] 73.8% | [2] 75.8% | [3] 47.6% | [4] 70.6% | [5] 51.6% | [6] 45.5% | [7] 54.1% | [8] 109% | [10] 54.1%
active: [9] 6.67%

CC1CCN(C(=O)CSc2nc3sc4c(c3c(=O)[nH]2)CCCC4)CC1
inactive: [1] 80.2% | [2] 98.9% | [3] 102% | [4] 82.6% | [5] 163% | [6] 101% | [7] 96.4% | [8] 95.8% | [9] 74.4% | [10] 98.5%

O=C(Nc1ccc(F)c(Cl)c1)c1n[nH]c(=O)c2ccccc12
inactive: [1] 74.8% | [2] 123% | [3] 98.1% | [4] 106% | [5] 157% | [6] 89.1% | [7] 89.5% | [8] 103% | [9] 105% | [10] 97.2%

Cc1cc2c(C(C)C)c(O)c(O)c(C=NCCCCC(=O)O)c2c(O)c1-c1c(C)cc2c(C(C)C)c(O)c(O)c(C=NCCCCC(=O)O)c2c1O
inactive: [1] 43.6% | [2] 38.4% | [3] 49.2% | [4] 74.2% | [5] 49% | [6] 62% | [7] 73.1% | [8] 56.3% | [9] 29.8% | [10] 34.9%

CC/C=C\C[C@H](O)C/C=C1/C(=O)C(Cl)=C[C@@H]1C/C=C\CCCC(=O)O
active: [9] 2.58%
inactive: [1] 54% | [2] 63.9% | [3] 22.8% | [4] 64.2% | [5] 78.9% | [6] 45.3% | [7] 79.1% | [8] 134% | [10] 40.5%

CC(CCc1ccccc1)NC(=O)c1n[nH]c(=O)c2ccccc12 (stereo not given)
inactive: [1] 79.2% | [2] 105% | [3] 107% | [4] 47.5% | [5] 89.6% | [6] 97.8% | [7] 104% | [8] 98.4% | [9] 83.4% | [10] 83.4%

CCN1C(=O)N[C@H]2[C@@H]3NC(=O)c4ccc(Cl)n4[C@@H]3C[C@]21O
inactive: [2] 10.8% | [4] 37.3% | [6] 14.9% | [7] 31%
active: [1] -37% | [3] -1.6% | [5] 4.37% | [8] -0.0737% | [9] -7.16% | [10] 0.842%

Cc1cc2c(C(C)C)c(O)c(O)c(C=NCCCCCCC(=O)O)c2c(O)c1-c1c(C)cc2c(C(C)C)c(O)c(O)c(C=NCCCCCCC(=O)O)c2c1O
inactive: [1] 28.5% | [2] 27.7% | [3] 35.7% | [4] 28.8% | [5] 17.3% | [6] 42.1% | [7] 63.3% | [8] 36.6% | [9] 18.1% | [10] 18.5%

O=S(=O)(NCCCNc1cc(-c2cn(-c3ccccc3)nc2-c2cccc(O)c2)ccn1)c1ccc(Cl)cc1
active: [1] 5.9% | [10] 4.49%
inactive: [2] 27.6% | [3] 34.5% | [4] 10% | [5] 33.5% | [6] 17% | [7] 15.3% | [8] 26.4% | [9] 11.6%

CC1Cc2c(N(C)C)ncnc2N(C)c2ccc(Cl)cc21 (stereo not given)
inactive: [1] 27.3% | [2] 29.3% | [3] 47.9% | [4] 59.4% | [5] 31.8% | [6] 47.1% | [7] 25.1% | [9] 18.1% | [10] 28.2%
active: [8] -12.5%

CN(C)C1CCC(NC2=CC(=O)C=CC2=O)CC1 (stereo not given)
inactive: [1] 107% | [2] 111% | [3] 115% | [4] 92.3% | [5] 113% | [6] 99.2% | [7] 100% | [8] 122% | [9] 107% | [10] 102%

O=C(Nc1ccc(I)cc1)c1cc([N+](=O)[O-])ccc1O
inactive: [2] 39.7% | [3] 34.3% | [4] 22.5% | [5] 40% | [6] 48.8% | [7] 30.9% | [9] 28.4% | [10] 18.8%
active: [1] -0.392% | [8] -27.9%

O=[N+]([O-])c1cccc(-c2cc(-c3cc(Br)ccc3O)[nH]n2)c1
active: [9] 8.04% | [10] 4.68%
inactive: [1] 24% | [2] 18.1% | [3] 24.8% | [4] 20.1% | [5] 12.5% | [6] 10.2% | [7] 40.5% | [8] 40%

Cc1oc2ncnc(Nc3ccccc3)c2c1C(=O)NCCO
inactive: [1] 113% | [2] 97.6% | [3] 93.2% | [4] 87.7% | [5] 122% | [6] 91.8% | [7] 90.8% | [8] 78.2% | [9] 97.4%
active: [10] -0.282%

COc1ccc2c(c1)NC(=O)CN2c1nc(NC2CC2)nc2ccccc12
active: [8] -12.8%
inactive: [1] 25.7% | [2] 27.8% | [3] 39.1% | [4] 28.7% | [5] 23.6% | [6] 24.9% | [7] 32.9% | [9] 31.7% | [10] 33.9%

CC1Cc2c(N(C)C)ncnc2N(C)c2ccc(O)cc21 (stereo not given)
inactive: [1] 89.6% | [2] 71.3% | [3] 99% | [4] 80.2% | [5] 95.9% | [6] 101% | [7] 70.7% | [8] 76.7% | [9] 85.3% | [10] 75.6%

CCOC(=O)c1cc(/C(=N\O)c2cc(OC)c(OC)c(OC)c2)n2c(C)cccc12
active: [8] -1.4%
inactive: [1] 21.8% | [2] 36.6% | [3] 54.3% | [4] 54% | [5] 21.2% | [6] 37.3% | [7] 36% | [9] 22.5% | [10] 28.5%

CCCCCCCN(CCCCCCC)C(=N)c1ccc(OC)c2ccccc12
active: [1] -82.5% | [2] -21.7% | [3] -75.4% | [4] -86.6% | [5] -89.4% | [6] -91.9% | [7] -12.2% | [8] -52.9% | [9] -43.5% | [10] -50.4%

CN(C)c1nc(N)c(N=O)c(N)n1
inactive: [1] 104% | [2] 111% | [3] 110% | [4] 101% | [5] 110% | [6] 109% | [7] 103% | [8] 76.1% | [9] 112% | [10] 105%

Cc1cc(NC(=O)COC(=O)c2sc3cc(F)ccc3c2Cl)no1
inactive: [1] 44.8% | [2] 105% | [3] 107% | [4] 39.2% | [5] 125% | [6] 106% | [7] 110% | [8] 103% | [9] 66.9% | [10] 108%

NC(=O)c1c(NC(=O)c2ccc3c(c2)OCO3)sc2c1CCC(=O)C2
active: [1] -57.8% | [2] 5.58% | [3] 8.18% | [4] -93.4% | [5] -20.2% | [6] -57.7% | [7] -80% | [8] -3.77% | [9] -33.3% | [10] -20.8%
